Inconclusive results are not listed. Active and inactive are the calls of the source. Rule for the calls: active = hit-call score of the fitted dose curve at least 0.9, where 1 is the maximum; inconclusive = response in the unintended direction; inactive = score below 0.9.

Sequence of Glyceraldehyde-3-phosphate dehydrogenase (Homo sapiens) (P04406 whole entry, looked up): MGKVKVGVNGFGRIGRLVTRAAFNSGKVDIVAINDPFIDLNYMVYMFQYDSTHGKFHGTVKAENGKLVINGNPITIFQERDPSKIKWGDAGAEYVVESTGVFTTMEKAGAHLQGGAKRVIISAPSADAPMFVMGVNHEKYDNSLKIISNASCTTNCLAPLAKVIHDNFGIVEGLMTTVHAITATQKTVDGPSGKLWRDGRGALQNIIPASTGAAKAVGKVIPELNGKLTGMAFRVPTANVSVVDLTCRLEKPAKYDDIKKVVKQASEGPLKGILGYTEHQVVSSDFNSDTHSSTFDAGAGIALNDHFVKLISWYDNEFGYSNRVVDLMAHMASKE

Read-out in the assay: Glyceraldehyde-3-phosphate dehydrogenase (Homo sapiens) (UniProt P04406)
The experiment in a line: CLD_GAPDH_24hr: CellzDirect (CLD) Gene Expression Assay for Baseline Control (Glyceraldehyde 3-phosphate dehydrogenase) at 24 hours (AID 2283692). As to the method:
CLD_24hr is a cell-based, multiplexed-readout assay that uses hepatocyte, a human liver primary cell, with measurements taken at 24 hours after chemical dosing in a 96-well plate.CLD_GAPDH_24hr is one of 16 assay component(s) measured or calculated from the CLD_24hr assay. It is designed to make measurements of mRNA induction, a form of inducible reporter, as detected with chemiluminescence signals by Quantitative Nuclease Protection Assay (qNPA) technology.Data from the assay component CLD_GAPDH_24hr was analyzed at the endpoint, CLD_GAPDH_24hr, in the positive analysis fitting direction relative to DMSO as the negative control and baseline of activity. Using a type of inducible reporter, gain-of-signal activity can be used to understand changes in the reporter gene as they relate to the gene GAPDH. Furthermore, this assay endpoint can be referred to as a secondary readout, because this assay has produced multiple assay endpoints where this one serves a background control function. To generalize the intended target to other relatable targets, this assay endpoint is annotated to the background measurement intended target family, where subfamily is baseline control.
Human hepatocyte cultures were treated daily for two consecutive days with fresh dosing solutions containing appropriate concentrations of the 320 ToxCast chemicals (chemical identities were blinded to CellzDirect and other ToxCast collaborators), vehicle control (0.2% DMSO), and positive control inducers as summarized in Table 1. Due to the large number of treatment groups and chemicals examined, the ToxCast chemicals were divided into two groups (spanning two independent cultures of hepatocytes from separate donor preparations (Hu778: ToxCast plates 1 and 2; Hu776: ToxCast plates 3 and 4). Each preparation of human hepatocyte cultures was treated with respective vehicle control, medium only control, set of six positive controls/reference chemicals for the five hepatic receptor pathways, and a subset of eight of the ToxCast chemicals (indoxacarb, pyrithiobac-sodium, norflurazon, cyhalofop-butyl, methomyl, thiram, acetochlor, and propiconazole). These replicate data, coupled with internal replicates designed within the blinded ToxCast chemical library, provided additional data to evaluate interindividual differences between hepatocyte preparations and their potential impact on chemical profiles.Cell morphology and integrity were evaluated using phase-contrast microscopy as an indicator of hepatocyte cell health (Tyson & Green, 1987). Cultures for each treatment group (i.e., media, vehicle [0.2% DMSO], positive control inducers [multiple concentrations], and the ToxCast chemicals [multiple concentrations]) were observed and cell morphology was assessed relative to vehicle control cultures at each harvest time point (0, 6, 24, or 48 h). […] Images were evaluated at the conclusion of the study to assess changes in cell integrity and account for the effects of chemical exposure on uncharacteristic changes in concentration-dependent gene expression profiles. The results from these determinations of apparent cytotoxicity were annotated (yes/no) alongside the corresponding qNPA data for reference.At the conclusion of each treatment period, hepatocyte cultures (96-well) were washed with 1 volume of HBSS, lysed by addition of 25 ul ArrayPlate lysis buffer (HTG, Tucson, AZ), and 70 ul/well of Denaturation Oil, denatured by incubation at 95C for 10 min, and frozen at approximately -70C until analysis by nuclease protection assay (qNPA) (Roberts et al., 2007). For qNPA analysis, cell lysates were thawed at 50C for approximately 30 min, qNPA probes were added, and samples were incubated at 95C for 10 min to begin the detection process by denaturing the target RNA, dissociating the duplexes and secondary structure hybridization. At the conclusion of the hybridization period, S1 nuclease reagent was added to each sample to digest all nonprotected nucleotides at 50C for 60-90 min. […]
Consider `N#Cc1c(Cl)c(Cl)c(Cl)c(C#N)c1Cl`, for which the compound was classed as inactive.

On to `OCCOc1ccccc1`, for which the result was inactive.

With `COP(=O)(OC)OC=C(Cl)Cl`, the outcome was inactive.

`O=C1c2ccccc2C(=O)N1SC(Cl)(Cl)Cl`: the result was inactive.

As for `CCOCN(C(=O)CCl)c1c(C)cccc1CC`, the compound was classed as inactive.

In the case of `Cc1cc(C)nc(NC(=O)NS(=O)(=O)c2ccccc2C(=O)OC2COC2)n1`, the result was inactive.

On to `O=[N+]([O-])/N=C1\NCCN1Cc1ccc(Cl)nc1`, for which the call was inactive.

`CCOc1nc(NC)nc(NC(=O)NS(=O)(=O)c2ccccc2C(=O)OC)n1`: the call was inactive.

On to `C#CCN1C(=O)COc2cc(F)c(N3C(=O)C4=C(CCCC4)C3=O)cc21`, for which the result was inactive.

Take `CN1CSC(=S)N(C)C1`: the call was inactive.

For `O=C(O)C(F)(F)C(F)(F)C(F)(F)C(F)(F)C(F)(F)C(F)(F)C(F)(F)F`, the result was inactive.

Consider `COC(=O)c1ccccc1CS(=O)(=O)NC(=O)Nc1nc(OC)cc(OC)n1`, for which the call was inactive.

Take `Cc1[nH]c(=O)n(C(C)(C)C)c(=O)c1Cl`: the compound was classed as inactive.

With `Oc1ccc(Cl)cc1Cc1ccccc1`, the outcome was inactive.

Consider `CNC(=O)Oc1cccc(N=CN(C)C)c1`, for which the result was inactive.

`COc1cc(OC)nc(NC(=O)NS(=O)(=O)c2cc(NC=O)ccc2C(=O)N(C)C)n1`: the call was inactive.

In the case of `[2H]C1([2H])[n+]2ccccc2-c2cccc[n+]2C1([2H])[2H]`, the outcome was inactive.

Regarding `CNC(=O)CSP(=S)(OC)OC`, the compound was called inactive.

Regarding `CNC(=O)Oc1ccccc1OC(C)C`, the outcome was inactive.

With `Oc1cc(Cl)ccc1Oc1ccc(Cl)cc1Cl`, the outcome was inactive.

`O=C(O)COc1ccc(Cl)cc1Cl`: the call was inactive.

For the compound `CCC(C)(NC(=O)c1cc(Cl)c(C)c(Cl)c1)C(=O)CCl` (configuration not stated), the result was inactive.

In the case of `O=C(Nc1ccccc1)Nc1cnns1`, the outcome was inactive.

As to `CC(C)N(C(=O)COc1nnc(C(F)(F)F)s1)c1ccc(F)cc1`, the outcome was inactive.

In the case of `O=S(=O)(O)C(F)(F)C(F)(F)C(F)(F)C(F)(F)C(F)(F)C(F)(F)C(F)(F)C(F)(F)F`, the result was inactive.

For `COC(=O)c1ccccc1S(=O)(=O)NC(=O)Nc1nc(C)nc(OC)n1`, the call was inactive.

Take `N#CN`: the compound was called inactive.

The values above are taken from PubChem BioAssay (EPA / NIEHS).
